What was measured:
Conditions in all cases: Compound Concentration (nM):1000
PAK1 = system: PAK1
PAK2 = system: PAK2
PAK3 = system: PAK3
PAK4 = system: PAK4
PAK6 = system: PAK6
PAK7 = system: PAK7
PCTK1 = system: T1, PCTK1
T1 construct: gene CDK16

PCTK2 = system: T2, PCTK2
T2 construct: gene CDK17

PCTK3 = system: T3, PCTK3
T3 construct: gene CDK18

PDGFRA = system: PDGFRA
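Further: KINOMEscan scanMAX binding as percent activity remaining versus control; lower means stronger binding.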

Structure (SMILES)	Percent Control (PAK1)	Percent Control (PAK2)	Percent Control (PAK3)	Percent Control (PAK4)	Percent Control (PAK6)	Percent Control (PAK7)	Percent Control (PCTK1)	Percent Control (PCTK2)	Percent Control (PCTK3)	Percent Control (PDGFRA)
CC1=C(C(=O)Nc2ccc3[nH]ncc3c2)C(c2ccc(Cl)c(Cl)c2)CC(=O)N1 (stereo not shown) [GSK299115A]	94%	84%	96%	82%	79%	91%	85%	100%	93%	100%
COc1ccc2c(-c3ccnc(Nc4cccc(OC(F)(F)F)c4)n3)cnn2n1 [GW810372X]	100%	100%	100%	100%	96%	100%	100%	100%	99%	87%
Cc1cc(O)cc(C)c1/C=C/c1cncc(C(N)=O)c1 [GW435821X]	99%	100%	84%	100%	98%	100%	100%	100%	93%	18%
Cl.c1ccc(Cc2nc3ccc(Nc4ncnc5ccccc45)cc3[nH]2)cc1 [GR269666A]	100%	100%	100%	100%	100%	100%	100%	100%	100%	49%
O=C(Nc1n[nH]c2nc(-c3ccc(O)cc3)c(Br)cc12)C1CC1 [SB-725317]	89%	60%	71%	100%	100%	100%	24%	62%	77%	29%
CCS(=O)(=O)c1ccc(OC)c(Nc2ncc(-c3cccc(OC)c3)o2)c1 [GW580509X]	100%	100%	100%	100%	96%	100%	100%	100%	100%	69%
NS(=O)(=O)c1ccc(N/N=C2\C(=O)Nc3ccc(C(=O)NCc4ccncc4)cc32)cc1 [GW300657X]	100%	100%	63%	100%	81%	87%	0.2%	22%	68%	27%
O=C1Nc2ccc(C(=O)c3ccco3)cc2C1=Cc1cc(Cl)c(O)c(Cl)c1 [GW406108X]	100%	80%	100%	100%	80%	100%	100%	100%	91%	79%
Nc1ncnc2occ(-c3ccc(NC(=O)Nc4cc(C(F)(F)F)ccc4F)cc3)c12 [GW770249X]	100%	100%	31%	100%	100%	100%	82%	29%	31%	1.4%
CN1CCN(C(=O)c2ccc(NC(=O)Nc3ccc(N(C)c4ccnc(Nc5ccc(CS(C)(=O)=O)cc5)n4)cc3)cc2)CC1.Cl [GW830263A]	92%	50%	0%	46%	92%	67%	76%	91%	96%	2%
COc1cc(C)c(N(C)C(=O)CN(C)C)cc1Nc1nc(Nc2cccc(F)c2C(N)=O)c2cc[nH]c2n1 [GSK2219385]	100%	74%	100%	100%	96%	82%	79%	100%	100%	100%
NS(=O)(=O)c1ccc(N/N=C2\C(=O)Nc3ccc(Cl)cc32)cc1 [GW280670X]	100%	100%	100%	100%	100%	100%	26%	100%	100%	28%
Cl.O=C(Nc1ccc(Oc2ccc3[nH]c(NC(=O)c4ccco4)nc3c2)cc1)Nc1cc(C(F)(F)F)ccc1F [GW683134A]	100%	100%	5.6%	100%	92%	100%	100%	100%	100%	11%
COc1cccc(-c2c[nH]c3c(N/N=C/c4ccncc4)ncnc23)c1 [GW814408X]	100%	94%	1.9%	100%	100%	100%	28%	75%	100%	8.2%
COc1ccc2[nH]c3c4[nH]c5ccc(OC)cc5c4c4c(c3c2c1)C(=O)NC4=O [GW296115X]	70%	91%	4.2%	90%	100%	91%	99%	72%	80%	11%
CC1=C(C(=O)Nc2ccc3[nH]ncc3c2)C(c2ccc3ccccc3c2)CC(=O)N1 (stereo not shown) [GSK270822A]	85%	93%	79%	85%	89%	83%	89%	100%	96%	100%
NS(=O)(=O)c1ccc(N/N=C2\C(=O)Nc3ccc(C(=O)NCCc4c[nH]cn4)cc32)cc1 [GW300660X]	100%	81%	100%	100%	100%	100%	2.2%	100%	100%	54%
COc1cc(/C=N/Nc2ncnc3[nH]ncc23)ccc1O [GW578748X]	100%	97%	58%	100%	100%	100%	100%	100%	100%	7.6%
C[C@@H](Oc1cc(-n2cnc3ccc(OC4CCN(C)CC4)cc32)sc1C(N)=O)c1ccccc1Cl [GSK579289A]	100%	84%	0%	100%	75%	74%	94%	94%	86%	54%
NS(=O)(=O)c1ccc(N/N=C2\C(=O)Nc3ccc(-c4cnco4)cc32)cc1 [GW276655]	87%	82%	100%	95%	76%	88%	1.4%	76%	100%	79%

Structure (SMILES)	Percent Control (PAK1)	Percent Control (PAK2)	Percent Control (PAK3)	Percent Control (PAK4)	Percent Control (PAK6)	Percent Control (PAK7)	Percent Control (PCTK1)	Percent Control (PCTK2)	Percent Control (PCTK3)	Percent Control (PDGFRA)
COc1ccc2cc(-c3c(-c4ccncc4)nc(-c4ccc(S(C)(=O)=O)cc4C)n3C)ccc2c1 [SB-633825]	87%	85%	12%	81%	97%	87%	74%	100%	100%	91%
COC(=O)Nc1nc2ccc(Oc3ccc(NC(=O)Nc4cc(C(F)(F)F)ccc4F)cc3)cc2s1.Cl [GW693917A]	100%	100%	43%	100%	82%	91%	74%	72%	78%	11%
CCc1ccc(Oc2nccc(-c3c(-c4ccc(F)cc4)ncn3C3CCNCC3)n2)cc1 [SB-242719]	100%	100%	71%	100%	82%	98%	87%	100%	94%	100%
Cl.O=S1CCN(Cc2ccc(-c3ccc4ncnc(Nc5ccc(OCc6ccccc6)c(F)c5)c4c3)o2)CC1 [GW576924A]	100%	100%	78%	100%	100%	100%	100%	100%	100%	84%
COc1cc(N2CCN(C(C)C)CC2)ccc1Nc1nc(Nc2ccc(F)cc2C(=O)NC[C@@H](O)CO)c2cc[nH]c2n1 [GSK1392956A]	100%	100%	100%	100%	89%	67%	82%	100%	100%	91%
COc1cc2ncnc(Nc3ccc4c(cnn4Cc4ccccc4)c3)c2cc1OC.Cl [GW282449A]	100%	100%	30%	100%	100%	100%	100%	100%	100%	83%
COc1cccc(-n2ncc3c(N/N=C/c4ccncc4)ncnc32)c1 [GW784752X]	100%	100%	100%	100%	96%	100%	25%	70%	100%	36%
CN(C)CCNC(=O)Nc1ccc(N(C)c2ccnc(Nc3ccc(CS(C)(=O)=O)cc3)n2)cc1.Cl [GW830900A]	99%	79%	2.1%	71%	90%	71%	100%	100%	100%	2%
COc1cc2ncn(-c3cc(O[C@H](C)c4ccccc4Cl)c(C(N)=O)s3)c2cc1OC [GSK237701A]	98%	93%	7.6%	93%	88%	100%	90%	100%	100%	24%
CCS(=O)(=O)c1ccc(OC)c(Nc2ncc(-c3cccc(F)c3)o2)c1 [GW621970X]	100%	100%	100%	100%	100%	100%	100%	100%	81%	49%
Cl.O=C(Nc1ccc(Oc2ccc3[nH]c(NC(=O)c4ccccc4)nc3c2)cc1)Nc1cc(C(F)(F)F)ccc1F [GW709042A]	93%	90%	5.9%	100%	96%	100%	100%	100%	96%	35%
C/C(Nc1ccc(S(N)(=O)=O)cc1)=C1/C(=O)Nc2ccccc21 [GW335962X]	82%	80%	64%	89%	85%	100%	23%	100%	78%	6.1%
CCn1c(-c2nonc2N)nc2c(C#CC(C)(C)O)nc(OCCNC)cc21.Cl [GSK949675]	100%	52%	100%	75%	60%	46%	82%	100%	100%	100%
CC(C)COC(=O)c1ccc2c(c1)/C(=C/Nc1ccc(S(N)(=O)=O)cc1)C(=O)N2 [GW416981X]	100%	100%	100%	100%	100%	97%	0.6%	16%	60%	55%
COc1cc(C=NNc2ncnc3c2cnn3-c2ccccc2)ccc1O [GW513184X]	100%	100%	50%	100%	100%	100%	29%	38%	84%	63%
CN(C)c1cc2c(Nc3ccc4c(cnn4Cc4ccccc4)c3)ncnc2cn1 [GW282974X]	89%	79%	26%	98%	87%	88%	87%	100%	100%	100%
COc1ccc(COc2ccc(Cc3cnc(N)nc3N)cc2OC)cc1 [GW632580X]	100%	100%	62%	100%	92%	100%	84%	100%	73%	91%
COc1ccccc1-c1cc(/C=C2\C(=O)Nc3ncc(Br)cc32)cc(Br)c1O [GW442130X]	100%	100%	67%	100%	100%	98%	79%	100%	100%	71%
Cl.O=C(O[C@H]1CN[C@H](C#Cc2cc3ncnc(Nc4ccc5c(cnn5Cc5ccccc5)c4)c3s2)C1)N1CCOCC1 [GSK200398A]	100%	100%	63%	100%	100%	89%	83%	96%	100%	83%
NS(=O)(=O)c1ccc(Nc2ncc(-c3ccccc3)o2)cc1 [GW572399X]	100%	100%	86%	100%	87%	100%	3.8%	100%	100%	8.8%

From PMC7826789 (International Journal of Molecular Sciences, 2021)
